Test results from PubChem BioAssay AID1159580 (chemical genetic matrix, 2015).
Where “and” joins values, the source holds several entries; their conditions need not be identical. Identical values can stand only once. Hit rate of the full screen: of about 5,500 compounds, about 2,000 (36%) were called active. Roughly 18% stayed inconclusive and do not appear here. Cut-off read from the data, not from the text of the source: active = normalized growth mostly below about 0.91 (no sharp cut-off); inconclusive = no clear call, values can overlap the other calls; inactive = mostly above about 0.92. This is one part of the list.

Assay: chemical genetic growth profiling, strain panel (AID 1159580);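 note: tested at 20 µM; growth read once vehicle control cultures reached saturation at 30 °C; 1 = growth at the plate median or of vehicle wells; lower values mean less growth of the strain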
Conditions: S. cerevisiae deletion strains, growth OD

Measured: normalized growth

CCCCCCCCCc1ccc(O)cc1
inactive: locus YDL185W, strain tfp1, stronger effect = lower value 0.929 | locus YJL168C, strain set2, stronger effect = lower value 0.992
active: locus YAL013W, strain DEP1, stronger effect = lower value 0.118 | locus YAL021C, strain ccr4, stronger effect = lower value 0.0845 | locus YAL026C, strain drs2, stronger effect = lower value 0.0626 | locus YAL030W, strain snc1, stronger effect = lower value 0.0571 | locus YBL061C, strain skt5, stronger effect = lower value 0.0594 | locus YBR009C, strain hhf1, stronger effect = lower value 0.0563 | locus YBR021W, strain FUR4, stronger effect = lower value 0.215 | locus YBR023C, strain chs3, stronger effect = lower value 0.0626 | locus YBR171W, strain sec66, stronger effect = lower value 0.0781 | locus YBR229C, strain ROT2, stronger effect = lower value 0.144 | locus YBR231C, strain swc5, stronger effect = lower value 0.0635 | locus YBR279W, strain paf1, stronger effect = lower value 0.066 | locus YCL011C, strain gbp2, stronger effect = lower value 0.0546 | locus YCL016C, strain dcc1, stronger effect = lower value 0.0648 | locus YCL029C, strain bik1, stronger effect = lower value 0.617 | locus YCL061C, strain MRC1, stronger effect = lower value 0.0666 | locus YCL069W, strain vba3, stronger effect = lower value 0.0655 | locus YCR088W, strain abp1, stronger effect = lower value 0.0637 | locus YDL005C, strain med2, stronger effect = lower value 0.0719 | locus YDL035C, strain GPR1, stronger effect = lower value 0.0859 | locus YDL040C, strain nat1, stronger effect = lower value 0.0822 | locus YDL074C, strain BRE1, stronger effect = lower value 0.0981 | locus YDL101C, strain DUN1, stronger effect = lower value 0.1 | locus YDL134C, strain PPH21, stronger effect = lower value 0.0971 | locus YDL192W, strain arf1, stronger effect = lower value 0.411 | locus YDR001C, strain nth1, stronger effect = lower value 0.0685 | locus YDR069C, strain doa4, stronger effect = lower value 0.115 | locus YDR101C, strain arx1, stronger effect = lower value 0.721 | locus YDR137W, strain rgp1, stronger effect = lower value 0.101 | locus YDR150W, strain NUM1, stronger effect = lower value 0.529 | locus YDR159W, strain sac3, stronger effect = lower value 0.0748 | locus YDR162C, strain NBP2, stronger effect = lower value 0.102 | locus YDR195W, strain ref2 0.0909 | locus YDR297W, strain sur2, stronger effect = lower value 0.0579 | locus YDR318W, strain mcm21, stronger effect = lower value 0.58 | locus YDR334W, strain swr1, stronger effect = lower value 0.0683 | locus YDR335W, strain msn5, stronger effect = lower value 0.06 | locus YDR388W, stronger effect = lower value 0.678 | locus YDR392W, strain spt3, stronger effect = lower value 0.0671 | locus YDR502C, strain sam2, stronger effect = lower value 0.8 | locus YEL003W, strain gim4, stronger effect = lower value 0.0581 | locus YEL037C, strain rad23, stronger effect = lower value 0.0885 | locus YEL061C, strain CIN8 (second series), stronger effect = lower value 0.059 | locus YEL061C, strain CIN8, stronger effect = lower value 0.131 | locus YER015W, strain faa2, stronger effect = lower value 0.0639 | locus YER016W, strain bim1, stronger effect = lower value 0.0583 | locus YER110C, stronger effect = lower value 0.603 | locus YER111C, strain swi4, stronger effect = lower value 0.0713 | locus YER155C, strain BEM2 (second series), stronger effect = lower value 0.504 | locus YER155C, strain BEM2, stronger effect = lower value 0.101 | locus YER167W, strain BCK2, stronger effect = lower value 0.117 | locus YFR010W, strain ubp6, stronger effect = lower value 0.0798 | locus YGL078C, strain dbp3, stronger effect = lower value 0.885 | locus YGL086W, strain mad1, stronger effect = lower value 0.697 | locus YGL167C, strain pmr1, stronger effect = lower value 0.0729 | locus YGL173C, strain kem1, stronger effect = lower value 0.0956 | locus YGL227W, strain vid30, stronger effect = lower value 0.0725 | locus YGL240W, strain doc1, stronger effect = lower value 0.157 | locus YGL248W, strain PDE1, stronger effect = lower value 0.181 | locus YGL253W, strain hxk2, stronger effect = lower value 0.0662 | locus YGR078C, strain PAC10, stronger effect = lower value 0.174 | locus YGR135W, strain pre9, stronger effect = lower value 0.842 | locus YGR229C, strain SMI1, stronger effect = lower value 0.0784 | locus YGR252W, strain gcn5, stronger effect = lower value 0.518 | locus YHR013C, strain ard1, stronger effect = lower value 0.102 | locus YHR027C, strain rpn1, stronger effect = lower value 0.0645 | locus YHR030C, strain SLT2, stronger effect = lower value 0.0665 and 0.09 | locus YHR079C, strain IRE1 (second series), stronger effect = lower value 0.488 | locus YHR079C, strain IRE1, stronger effect = lower value 0.107 | locus YHR094C, strain hxt1, stronger effect = lower value 0.87 | locus YHR129C, strain ARP1, stronger effect = lower value 0.173 | locus YHR142W, strain chs7, stronger effect = lower value 0.064 | locus YHR200W, strain rpn10, stronger effect = lower value 0.577 | locus YIL066C, strain RNR3, stronger effect = lower value 0.116 | locus YIL073C, strain SPO22, stronger effect = lower value 0.182 | locus YIL125W, strain kgd1, stronger effect = lower value 0.405 | locus YIR030C, strain dcg1, stronger effect = lower value 0.762 | locus YJL092W, strain hpr5, stronger effect = lower value 0.0838 | locus YJL095W, strain BCK1 (second series), stronger effect = lower value 0.0552 | locus YJL095W, strain BCK1, stronger effect = lower value 0.0671 and 0.102 | locus YJL115W, strain asf1, stronger effect = lower value 0.113 | locus YJL129C, strain trk1, stronger effect = lower value 0.0774 | locus YJL134W, strain LCB3, stronger effect = lower value 0.308 | locus YJL154C, strain vps35, stronger effect = lower value 0.0618 | locus YJL164C, strain tpk1, stronger effect = lower value 0.0542 | locus YJL166W, strain qcr8, stronger effect = lower value 0.057 | locus YJL187C, strain SWE1 (second series), stronger effect = lower value 0.193 | locus YJL187C, strain SWE1, stronger effect = lower value 0.06 | locus YJR043C, strain POL32, stronger effect = lower value 0.107 | locus YJR066W, strain TOR1, stronger effect = lower value -0.000468
